Screens (PubChem)
UHRF1 MBD2 ctr – UHRF1 methyl-DNA binding inhibition. 0.75% of 370,000 active. Q96T88. UHRF1 binding to methylated oligo, TR-FRET. inhibition, % at 4.4 µM; in the data active = inhibition above about 21%;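 note: UHRF1 SRA domain binding a hemimethylated CpG hairpin DNA probe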
Target sequence (Q96T88 whole entry, looked up, the tested form may be a part): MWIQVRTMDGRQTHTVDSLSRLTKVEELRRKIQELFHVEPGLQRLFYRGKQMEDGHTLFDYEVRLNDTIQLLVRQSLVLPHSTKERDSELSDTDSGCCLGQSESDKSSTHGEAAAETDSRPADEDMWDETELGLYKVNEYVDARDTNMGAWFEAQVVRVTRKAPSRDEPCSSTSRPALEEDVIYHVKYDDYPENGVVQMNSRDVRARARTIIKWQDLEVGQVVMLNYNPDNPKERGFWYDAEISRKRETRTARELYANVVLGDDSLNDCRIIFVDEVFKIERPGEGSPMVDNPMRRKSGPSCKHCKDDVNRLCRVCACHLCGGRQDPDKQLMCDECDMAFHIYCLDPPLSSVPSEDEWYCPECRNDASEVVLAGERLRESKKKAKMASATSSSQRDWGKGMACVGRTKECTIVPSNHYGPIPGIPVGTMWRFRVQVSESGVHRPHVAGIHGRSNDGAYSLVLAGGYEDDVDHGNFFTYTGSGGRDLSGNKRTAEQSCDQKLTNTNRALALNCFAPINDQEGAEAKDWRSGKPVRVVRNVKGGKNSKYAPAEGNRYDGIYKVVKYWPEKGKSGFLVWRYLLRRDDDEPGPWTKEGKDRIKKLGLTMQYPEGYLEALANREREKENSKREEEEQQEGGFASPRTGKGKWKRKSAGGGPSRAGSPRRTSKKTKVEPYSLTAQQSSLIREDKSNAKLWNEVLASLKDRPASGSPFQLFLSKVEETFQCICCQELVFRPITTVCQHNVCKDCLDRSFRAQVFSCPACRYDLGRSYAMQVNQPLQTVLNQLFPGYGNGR
PG9 Ab binder – small molecules binding HIV-1 gp120 antibody PG9 | TR-FRET gp120-PG9 antibody binding | inhibition, % at 6.7 µM | 0.43% of 360,000 active | AID 624416; in the data active = inhibition above about 8.5%
rCAG binder – binds r(CAG) RNA repeats. r(CAG) RNA repeat, TO-PRO-1 dye displacement fluorescence. inhibition, % at 3 µM. 1.3% of 370,000 active. AID 651821;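 active = inhibition above the plate cutoff, the mean of all test compounds on that plate plus 3 SD, cut at about 35% in these data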;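 note: higher means more dye released from RNA so lower well fluorescence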
MBD2 DNA inh – MBD2-methylated oligo binding inhibition; TR-FRET, MBD2 binding to methylated oligonucleotide; inhibition, % at 4.4 µM; 0.31% of 370,000 active; Q9UBB5; in the data active = inhibition above about 13%
DNMT1 inh – inhibitors of human DNMT1; P26358; DNMT1 molecular beacon, Hinp1I cleavage, fluorescence; inhibition (reported as % activation of signal), % at 10 µM; 0.83% of 360,000 active; in the data active = inhibition above about 50%
LEDGF integ inh – blocks HIV-1 LEDGF/p75-dependent DNA integration; AID 743269; TR-FRET IN-LEDGF/p75 DNA integration, Eu/Cy5; inhibition, % at 3.7 µM; 0.64% of 370,000 active;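 active = inhibition above the screen-wide mean plus 3 SD, cut at about 13% in these data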;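 note: signal is the Cy5 over europium emission ratio at 671 and 618 nm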
IN multimer up – activates HIV-1 integrase multimerization in LEDGF counter-screen; TR-FRET HIV-1 integrase multimerization, biochemical; shares compounds with LEDGF integ inh; 17% of 2,000 active; activation, % at 7.7 µM; AID 1053131; in the data active = activation above about 8.9%
TRFRET interf – TR-FRET optical interference, LEDGF/p75 integration counter-screen; shares compounds with LEDGF integ inh; TR-FRET optical interference counterscreen, HIV-1 IN multimerization; inhibition, % at 7.7 µM; 2,000 tested, under 10 active;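 active = inhibition above the mean over all tested compounds plus 3 SD, which no compound reached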
IN-LEDGF confirm – confirmation of HIV-1 LEDGF/p75-dependent integration inhibitors; shares compounds with LEDGF integ inh; TR-FRET LEDGF/p75-dependent HIV-1 integration, biochemical; inhibition, % at 3.7 µM; 36% of 2,000 active; AID 1053136; in the data active = inhibition above about 14%
Large screens that a line does not name were inactive (follow-up assays come after a bar, where shown). An excerpt weighted towards active compounds, which were near 3.5% of everything screened.

CCCCNC(=O)C1c2ccccc2OCC(=O)N1Cc1ccccn1 (configuration not stated)	LEDGF integ inh 29.7 (no result: DNMT1 inh) | IN multimer up inactive | TRFRET interf inactive | IN-LEDGF confirm inactive
Cc1c(C#N)c(N)nc(Cl)c1C#N	none
O=c1c2cc(Cl)ccc2oc2nc3n(c(=O)c12)CCCS3	LEDGF integ inh 22 | IN multimer up inactive | TRFRET interf inactive | IN-LEDGF confirm 27
Cc1ccc(S(=O)(=O)Nc2cc(C(C(=O)OC(C)C)C(=O)C(F)(F)F)c(O)c3ccccc23)c(C)c1 (configuration not stated)	LEDGF integ inh 13.6 | IN multimer up inactive | TRFRET interf inactive | IN-LEDGF confirm inactive
O=C1CC(c2ccco2)CC(O)=C1C=Nc1cc(Cl)cc(Cl)c1 (configuration not stated)	UHRF1 MBD2 ctr 33, LEDGF integ inh 45 | IN multimer up inactive | TRFRET interf inactive | IN-LEDGF confirm inactive
O=C(Cn1cnc([N+](=O)[O-])n1)c1ccc(O)c(O)c1	LEDGF integ inh 40 | IN multimer up 9.9 | TRFRET interf inactive | IN-LEDGF confirm 22
Cc1nc(SCC(=O)NCc2ccco2)c2oc3ccccc3c2n1	none
COC(=O)C1=C(O)/C(=C\c2ccc(CNS(=O)(=O)c3ccccc3)o2)N=C1C	LEDGF integ inh 23.5 | IN multimer up inactive | TRFRET interf inactive | IN-LEDGF confirm 18.2
O=C(CCl)Nc1nc(-c2ccco2)c(-c2ccco2)s1	LEDGF integ inh 25 | IN multimer up 23 | TRFRET interf inactive | IN-LEDGF confirm 68
CN(C)c1ccc(N/C=C/C(=O)C(C)(C)C)cc1	LEDGF integ inh 25 | IN multimer up 12 | TRFRET interf inactive | IN-LEDGF confirm inactive
COc1ccccc1NS(=O)(=O)c1ccc(Cl)c(NC(=O)c2sc3cc(Cl)ccc3c2Cl)c1	none
C=CCc1cc(C=Nc2ccc(N3CCOCC3)cc2)cc(OCC)c1O	LEDGF integ inh 25 | IN multimer up inactive | TRFRET interf inactive | IN-LEDGF confirm inactive
COc1ccc(-c2nc3oc4cc(OC)ccc4c(=O)c3c(=O)n2Cc2ccco2)cc1	none
O=C1NC2(CCCCCC2)C(=O)N1Cc1ccccc1Cl	LEDGF integ inh 27.9 | IN multimer up inactive | TRFRET interf inactive | IN-LEDGF confirm inactive
O=C(CN1C(=O)/C(=C2\SC(=S)N(C3CCS(=O)(=O)C3)C2=O)c2ccccc21)Nc1ccccc1 (configuration not stated)	none
O=C(O)c1nn(-c2cccc(Cl)c2)c(=O)cc1O	LEDGF integ inh 17 | IN multimer up inactive | TRFRET interf inactive | IN-LEDGF confirm inactive
CC(C)(C)OC(=O)C[C@H]1C/C=C\C[C@@H](CC(=O)NCCO)C(=O)NC[C@@H](c2ccccc2)OC1=O	LEDGF integ inh 76 | IN multimer up inactive | TRFRET interf inactive | IN-LEDGF confirm inactive
Cc1cc(CC(=O)O)c2oc(-c3ccoc3)cc(=O)c2c1	UHRF1 MBD2 ctr 25, LEDGF integ inh 15 (no result: DNMT1 inh) | IN multimer up inactive | TRFRET interf inactive | IN-LEDGF confirm 29
CC(C)n1nc(C(=O)Nc2cccc(S(=O)(=O)N3CCOCC3)c2)c2ccccc2c1=O	none
NCC1C2CCC(O2)C1CO (configuration not stated)	LEDGF integ inh 56 | IN multimer up inactive | TRFRET interf inactive | IN-LEDGF confirm inactive
Cc1ccc(CN2CCCCC(NC(=O)c3ccc(F)cc3)C2=O)cc1 (configuration not stated)	none (no result: PG9 Ab binder, DNMT1 inh)
COc1ccc(C(C(=O)Nc2ccc(F)cc2)N2CCN(C(=O)c3ccco3)CC2)cc1 (configuration not stated)	none (no result: DNMT1 inh)
Oc1ccc(-c2cn3c(n2)SCC3)cc1O	LEDGF integ inh 52 | IN multimer up 72 | TRFRET interf inactive | IN-LEDGF confirm 58
COC(=O)C1=C(C)N(Cc2ccco2)C(=O)C1	LEDGF integ inh 29.2 | IN multimer up inactive | TRFRET interf inactive | IN-LEDGF confirm 30.6
Cc1onc(-c2ccccc2Cl)c1C(=O)Nc1ccccc1	none
O=C1NC(=O)/C(=C\c2ccc(O)cc2O)S1	LEDGF integ inh 20 | IN multimer up 48 | TRFRET interf inactive | IN-LEDGF confirm 66
C[C@@H]1CN([C@H](C)CO)C(=O)CCCn2cc(nn2)CO[C@H]1CN(C)S(=O)(=O)c1ccc2ccccc2c1	none
CCCCOc1ccc(C(=O)NC2CCCCN(Cc3cccc(C(F)(F)F)c3)C2=O)cc1 (configuration not stated)	none (no result: PG9 Ab binder, DNMT1 inh)
O=C(Nc1sc2c(c1C(=O)O)CCCC2)c1cccs1	none
COc1ccc(CC(=O)N/N=C/c2cccn2-c2ccc([N+](=O)[O-])cc2)cc1OC	none
CCCCc1ccc2nc(NC(=O)c3cccs3)sc2c1	none (no result: PG9 Ab binder, rCAG binder, DNMT1 inh)
COC(=O)C[C@@H]1OC[C@H](C)N1S(=O)(=O)c1ccc(C)cc1	none (no result: DNMT1 inh)
CCn1c2ccc(F)cc2c2nnc(SCCN3CCCCC3)nc21	none
CCCCCOc1ccc(/C=c2\sc3nc(=O)c(-c4ccccc4)nn3c2=O)cc1OC	none
CC1(C(=O)NS(=O)(=O)c2ccccc2Cl)CCN1C(=O)c1cccc2ccccc12 (configuration not stated)	none
O=C(CSc1nnc(-c2ccccc2)n1-c1ccc(Cl)cc1)c1ccc(Cl)cc1	none (no result: PG9 Ab binder, DNMT1 inh)
CCN(CC)C(=O)[C@H]1C[C@H](CC(=O)NCc2ccco2)C(=O)N2CCc3c([nH]c4cc(-c5ccco5)ccc34)[C@]12C	LEDGF integ inh 17 | IN multimer up inactive | TRFRET interf inactive | IN-LEDGF confirm inactive
CC(=O)N1CCn2c3c(c(=O)c4cc(C)ccc42)CCC31 (configuration not stated)	LEDGF integ inh 20 | IN multimer up inactive | TRFRET interf inactive | IN-LEDGF confirm 23
Cc1ccc(NC(=O)c2ccc(CSc3ccccn3)cc2)c(O)c1	LEDGF integ inh 82 | IN multimer up inactive | TRFRET interf inactive | IN-LEDGF confirm inactive
CC(C)(C)C(=O)Nc1ccc(/C=C/C(=O)c2ccco2)cc1	LEDGF integ inh 34 | IN multimer up inactive | TRFRET interf inactive | IN-LEDGF confirm inactive
O=C(O)c1ccc(CN(c2ccccc2)S(=O)(=O)c2ccccc2)cc1	none
COc1ccc(/C=C/C(=O)NCC(=O)N/N=C(/C)c2ccc(Cl)cc2)cc1	none
Cc1ccc(-c2cc(C(=O)Nc3sc4c(c3C(=O)NCc3ccco3)CCC4)[nH]n2)c(O)c1	none
COC(=O)c1cccc(-c2ccc(C(c3c(C)[nH][nH]c3=O)c3c(C)[nH][nH]c3=O)o2)c1	LEDGF integ inh 14 | IN multimer up inactive | TRFRET interf inactive | IN-LEDGF confirm inactive
COc1ccc(CNc2ccc(N3CCN(C(C)=O)CC3)cc2)cc1OC	LEDGF integ inh 15 | IN multimer up inactive | TRFRET interf inactive | IN-LEDGF confirm inactive
Cc1cc(=O)oc2c3c(cc(OCC(=O)N[C@@H](Cc4ccccc4)C(=O)O)c12)OC(C)(C)CC3	none
